Data as given in PubChem BioAssay AID624405 (Broad Institute, 2012).
The campaign covered roughly 1,900 compounds. About 250 (13%) were called active. Another 4% or so got no clear call; they are omitted.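 Rule for the calls: active = fitted curve reaches 40% rescue activity at or below the top valid dose, in every test run; inconclusive = test runs disagree, some active and some inactive; inactive = every run misses the threshold or moves the wrong way.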 Only a sample is shown. Results with a measured potency or affinity are listed apart.

test: suppressors of statin myotoxicity in myotubes, dose response, cell-based, C2C12 myotubes, ATP luminescence, cherry pick (AID 624405); settings: C2C12 myotubes + simvastatin, 48 h, scaled: DMSO wells 0, geranylgeraniol wells 100; series mostly up to 19.5 µM; rescue activity (ATP increase): at the top concentration;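 note: myotubes are challenged with simvastatin at 10 µM to lower ATP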

SMILES | rescue activity (ATP increase)
C[C@@H]1CCCCO[C@@H](CN(C)S(=O)(=O)c2ccc(F)cc2)[C@H](C)CN([C@@H](C)CO)C(=O)c2cc(NC(=O)Nc3cccc4ccccc34)ccc2O1 | 33.3% (inactive)
C[C@@H]1CN([C@@H](C)CO)S(=O)(=O)c2ccc(/C=C/c3ccccc3)cc2O[C@@H]1CN(C)C(=O)NC1CCCC1 | 28.4% (inactive)
CCCn1c(SCC(=O)c2ccc(OC)c(OC)c2)nc2c1c(=O)n(C)c(=O)n2C | 8.41% (inactive)
Cc1ccc(N(C(=O)Cn2nnc3ccccc32)C(C(=O)NCc2ccco2)c2ccc(C)o2)cc1 (stereo not given) | 65.9% (inactive)
C[C@@H]1CN([C@H](C)CO)C(=O)Cc2cc(NS(=O)(=O)c3ccc(F)cc3)ccc2O[C@H]1CN(C)Cc1ccc(C(F)(F)F)cc1 | 31.3% (inactive)
C[C@@H]1CN([C@@H](C)CO)C(=O)Cc2cc(NS(=O)(=O)c3ccc(Cl)cc3)ccc2O[C@H]1CN(C)Cc1ccc(Cl)c(Cl)c1 | 29.6% (inactive)
C[C@@H]1CN([C@H](C)CO)C(=O)Cc2cc(NS(=O)(=O)c3ccc(F)cc3)ccc2O[C@@H]1CN(C)Cc1ccc(C(F)(F)F)cc1 | 3.64% (inactive)
C[C@H](CO)N1C[C@H](C)[C@@H](CN(C)Cc2ccc(Cl)c(Cl)c2)Oc2ccc(NS(=O)(=O)c3ccc(Cl)cc3)cc2CC1=O | 28.5% (inactive)
C[C@@H]1CN([C@H](C)CO)C(=O)Cc2cc(NS(=O)(=O)c3ccc(F)cc3)ccc2O[C@@H]1CN(C)Cc1ccc(Cl)c(Cl)c1 | 22.2% (inactive)
C[C@@H]1CN([C@H](C)CO)C(=O)Cc2cc(NS(=O)(=O)c3ccc(F)cc3)ccc2O[C@H]1CN(C)Cc1ccc(Cl)c(Cl)c1 | 30.5% (inactive)
CCCCc1ccc(S(=O)(=O)NCCc2ccncc2)cc1 | 2.98% (inactive)
C[C@H](CO)N1C[C@H](C)[C@H](CN(C)S(=O)(=O)c2ccc(F)cc2)Oc2ncc(C#Cc3cccc(F)c3)cc2C1=O | 7.8% (inactive)
CCOC(=O)C1(C)NC(c2ccc(N(C)C)cc2)C2C(=O)N(c3ccc(OC)cc3)C(=O)C21 (stereo not given) | -13.4% (inactive)
C[C@@H]1CN([C@@H](C)CO)C(=O)c2cc(NS(C)(=O)=O)ccc2O[C@@H](C)CCCCO[C@@H]1CN(C)S(=O)(=O)c1ccc(Cl)cc1 | 24.3% (inactive)
CCOc1nc(Nc2ccc(F)cc2)nc(N2CCN(c3ccc(OC)cc3)CC2)n1 | -11.5% (inactive)
C[C@H]1CN([C@@H](C)CO)C(=O)c2cc(NC(=O)Nc3ccc4c(c3)OCO4)ccc2O[C@@H]1CN(C)C(=O)Nc1ccc(C(F)(F)F)cc1 | 27.4% (inactive)
O=C(CN(Cc1ccccc1C(F)(F)F)C(=O)CNC(=O)c1ccco1)NC1CCCC1 | 3.55% (inactive)
Cc1cc(Cl)c(S(=O)(=O)N2CC(C)OC(C)C2)cc1OCC(N)=O (stereo not given) | -5.59% [at 10 µM] (inactive)
C[C@@H]1CN([C@@H](C)CO)C(=O)c2cc(NC(=O)CCC(F)(F)F)ccc2O[C@@H](C)CCCCO[C@@H]1CN(C)Cc1ccc(C(F)(F)F)cc1 | -5.79% (inactive)
Cc1ccc(C(=O)Nc2c(C(=O)N3CCOCC3)cnn2-c2ccccc2)cc1 | 27.1% (inactive)
Cc1cccc(NS(=O)(=O)c2ccc(-n3cccn3)cc2)c1C | 28.9% (inactive)
COc1ccc(NC(=O)CC2C(=O)NCCN2C(=O)c2ccc(Cl)cc2)cc1 (stereo not given) | 13.3% (inactive)
C[C@H]1CN([C@@H](C)CO)C(=O)Cc2cc(NS(=O)(=O)c3cn(C)cn3)ccc2O[C@H]1CN(C)Cc1ccc(Cl)c(Cl)c1 | 12.2% (inactive)
COc1ccc(C#Cc2ccc3c(c2)O[C@H](CN(C)C(=O)Nc2cccc(OC)c2)[C@H](C)CN([C@@H](C)CO)S3(=O)=O)cc1 | 16.4% (inactive)
C[C@H]1CN([C@@H](C)CO)S(=O)(=O)c2ccc(Br)cc2O[C@@H]1CN(C)S(=O)(=O)c1ccc(F)cc1 | 34.2% (inactive)

SMILES | rescue activity (ATP increase)
C[C@H](CO)N1C[C@H](C)[C@H](CN(C)C(=O)Nc2cc(F)ccc2F)Oc2cc(C#CC3CC3)ccc2S1(=O)=O | 31.3% (inactive)
COc1ccc(C#Cc2ccc3c(c2)O[C@H](CN(C)C(=O)Nc2cccc(OC)c2)[C@H](C)CN([C@H](C)CO)S3(=O)=O)cc1 | 33% (inactive)
C[C@H]1CN([C@@H](C)CO)S(=O)(=O)c2ccc(C#Cc3ccccc3)cc2O[C@@H]1CN(C)C(=O)Cc1ccccn1 | 36.4% (inactive)
C[C@H](CO)N1C[C@H](C)[C@@H](CN(C)S(=O)(=O)c2ccc(F)cc2)Oc2cc(Br)ccc2S1(=O)=O | 20.5% [at 21 µM] (inactive)
O=c1oc2cc(OCc3ccc(F)cc3F)ccc2cc1-c1ccccn1 | 9.74% (inactive)
CC(=O)C[C@@H](O)CC(=O)[C@@H]1OC(=O)CCCCCCc2ccccc21 | 8.12% (inactive)
Cc1ccc(NS(=O)(=O)c2ccc(-c3ccc(=O)[nH]n3)o2)cc1Cl | 29.2% (inactive)
Cc1noc(C)c1S(=O)(=O)Nc1ccc2c(c1)C(=O)N([C@@H](C)CO)C[C@H](C)[C@H](CN(C)S(=O)(=O)c1ccc(Cl)cc1)OCCCC[C@@H](C)O2 | 17% (inactive)
O=C(CN1CCOCC1)N1CCN(c2nnc(-c3ccccc3)c3ccccc23)CC1 | 11.1% (inactive)
Nn1c(SCC(=O)Nc2ccc(S(=O)(=O)N3CCCC3)cc2)nnc1C(F)(F)F | -14.1% (inactive)
CCn1c(SCC(=O)NCc2cccs2)nnc1-c1ccco1 | 4.67% (inactive)
CCOC(=O)c1ccn(-c2nc(-c3ccco3)cc(C(F)(F)F)n2)n1 | 19.6% (inactive)
Cc1occc1-c1nnc(SCC(=O)c2ccc(Cl)cc2)n1CC1CCCO1 (stereo not given) | 14.2% (inactive)
O=C(CN1CCN(S(=O)(=O)c2ccc(Br)cc2)CC1)Nc1ccc2c(c1)OCCO2 | 8.25% (inactive)
Cc1cc(Cl)c(S(=O)(=O)Nc2ccc3c(c2)OCO3)cc1OCC(N)=O | 3.69% (inactive)
C[C@@H]1CN([C@H](C)CO)C(=O)c2cccc(NC(=O)C3CCCCC3)c2O[C@@H]1CN(C)S(=O)(=O)c1ccc(Cl)cc1 | -7.54% (inactive)
Cc1ccc(C2C(=O)N(C3CCC(C)CC3)CC(=O)N2C2CCCC2)cc1 (stereo not given) | -20.3% (inactive)
COc1cc(OC)cc(-c2nc(N)n[nH]2)c1 | 10.1% (inactive)
O=C(Nc1cccc(NC(=O)c2ccccc2F)c1)c1ccccc1 | -47.7% (inactive)
Cc1cccc(NC(=O)c2ccccc2C(=O)O)c1 | -3.2% (inactive)
C[C@H](CO)N1C[C@H](C)[C@@H](CN(C)C(=O)Nc2ccc(F)cc2)OCCCC[C@H](C)Oc2ccc(NC(=O)Cc3ccccc3)cc2C1=O | 17.8% (inactive)
Cc1cccc(OCC(=O)Nc2cc(C)on2)c1 | 5.47% (inactive)
Cc1ccc2nc(-c3ccccc3Cl)cc(C(=O)Nc3cc(C)on3)c2c1 | 24.8% (inactive)
Cc1cc(C)cc(NC(=O)c2ccc(CSc3nnc(C)s3)cc2)c1 | -30.3% (inactive)
Cc1cccc(-c2noc(Cc3ccc(Cl)cc3)n2)c1 | -7.81% (inactive)
